Measurements published in PubChem BioAssay (EPA / NIEHS).
“And” between values parts separate entries of the source, which are not always exact repeats. Equal entries are not always repeated. The source made the active and inactive calls. How the source made its calls: active means hit-call score of the fitted dose curve at least 0.9, where 1 is the maximum; inactive means score below 0.9.

read-out: E-selectin (Homo sapiens) (UniProt P16581); assay: BSK_3C_Eselectin: BioMAP Diversity Plus: 3C Assay for Eselectin Biomarker Activity (AID 2283015); settings: primary human endothelial cells (HUVEC); actives raise or lower the signal
Procedure: BSK_3C is a cell-based, multiplexed-readout assay that uses umbilical vein endothelium, a human vascular primary cell, with measurements taken at 24 hours after chemical dosing in a 96-well plate.BSK_3C_Eselectin is an assay component measured in the BSK_3C assay. It measures E-selectin antibody related to regulation of gene expression using ELISA technology.Data from the assay component BSK_3C_Eselectin was analyzed into 1 assay endpoint. This assay endpoint, BSK_3C_Eselectin, was analyzed with bidirectional fitting relative to DMSO as the negative control and baseline of activity. Using a type of binding reporter, gain or loss-of-signal activity can be used to understand changes in the signaling as they relate to the gene SELE. Furthermore, this assay endpoint can be referred to as a primary readout, because this assay has produced multiple assay endpoints where this one serves a signaling function. To generalize the intended target to other relatable targets, this assay endpoint is annotated to the cell adhesion molecules intended target family, where the subfamily is selectins.
The levels of cell surface (or secreted, indicated by the prefix "s") biomarker endpoints were measured by ELISA. Overt cytotoxicity to cells in confluent adherent cultures (all systems other than the BT system) was assessed by measuring total protein levels using sulforhodamine B (SRB) staining in parallel cultures at the time of biomarker measurements, indicated as SRB endpoints. For proliferation assays for adherent cell types, individual cell types are cultured at sub-confluence and relative cell numbers quantified by SRB staining at time points optimized for each system (48 h: 3C and CASM3C systems; 72 h: BT and HDF3CGF systems; 96 h: SAg system). SRB was performed by staining cells with 0.1% SRB after fixation with 10% TCA and reading wells at 560 nm.Viability and proliferation of PBMC (T cells) was quantified by Alamar Blue reduction for the SAg and BT systems. For PBMC viability (referred to as PBMC Cytotoxicity within the assay endpoint names), cells were plated (75,000/well in a 96-well plate) and then chemical samples added for 1 h before addition of activators, SEB and TSST-1 (20 ng/mL final concentration each). Cells were incubated for 90 h. Then, Alamar Blue (20 uL/well) (Invitrogen, Cat DAL1100) was added for 6 h, and the plates were read with a fluorescence microplate reader at 546/580 nm (excitation/emission). For PBMC proliferation, cells were plated and activated as above but incubated for only 16 h prior to addition of Alamar Blue. Plates were read after 6 h.

E-selectin (Homo sapiens), sequence (P16581 whole entry, looked up): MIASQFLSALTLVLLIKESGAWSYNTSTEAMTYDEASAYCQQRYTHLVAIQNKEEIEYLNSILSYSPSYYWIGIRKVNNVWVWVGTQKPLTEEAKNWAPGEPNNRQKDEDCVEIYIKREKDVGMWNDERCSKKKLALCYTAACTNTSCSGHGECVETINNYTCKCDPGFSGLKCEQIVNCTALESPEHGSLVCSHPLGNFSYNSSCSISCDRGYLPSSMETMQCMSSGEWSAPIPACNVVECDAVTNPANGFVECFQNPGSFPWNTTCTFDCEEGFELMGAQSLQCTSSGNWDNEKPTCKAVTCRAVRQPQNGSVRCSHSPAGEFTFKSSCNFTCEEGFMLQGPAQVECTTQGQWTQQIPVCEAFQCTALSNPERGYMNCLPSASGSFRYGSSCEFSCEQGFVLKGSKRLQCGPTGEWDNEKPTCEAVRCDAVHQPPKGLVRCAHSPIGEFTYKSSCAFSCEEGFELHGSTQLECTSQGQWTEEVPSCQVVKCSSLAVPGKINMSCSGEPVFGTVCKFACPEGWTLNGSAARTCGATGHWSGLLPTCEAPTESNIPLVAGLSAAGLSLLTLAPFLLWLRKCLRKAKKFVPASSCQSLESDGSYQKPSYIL

SMILES | AC50 | outcome
c1ccc2c(c1)-c1ccc3ccc4cccc5cc-2c1c3c45 | 0.575 µM (active) | 
CCOC(=O)C=Cc1ccccc1 |  | inactive
CCCCOCCOCCO |  | inactive
COc1ccccc1NC(=O)CC(C)=O |  | inactive
CC(C)Cc1ccc(C(C)C(=O)O)cc1 (stereo not given) |  | inactive
O=C1OC2(c3ccc(O)cc3Oc3cc(O)ccc32)c2ccccc21 |  | inactive
CCOC(=O)CCCCCCCCC(=O)OCC |  | inactive
O=C(O)C(F)(F)C(F)(F)C(F)(F)C(F)(F)C(F)(F)C(F)(F)C(F)(F)C(F)F |  | inactive
c1ccc(OCCOc2ccccc2)cc1 |  | inactive
CC1=CC(C)C(C=O)C(C)C1 (stereo not given) (tested in a mixture with another compound) |  | inactive
CCCCCCCC1CCCC1=O (stereo not given) | 31.3 µM (active) | 
CC(=O)OCC=C(C)CCC=C(C)CCC=C(C)C |  | inactive
CC1(C)[C@H](C=C(Cl)Cl)[C@H]1C(=O)OCc1cccc(Oc2ccccc2)c1 |  | inactive
C[C@]12CC[C@@H]3c4ccc(O)cc4CC[C@H]3[C@@H]1CC[C@@H]2O | 4.87 µM (active) | 
CC(=O)CCC=C(C)CCC=C(C)C |  | inactive
c1ccc(Sc2ccccc2)cc1 | 29.9 µM (active) | 
OCCN1CCOCC1 |  | inactive
CCC(=O)OCC=Cc1ccccc1 |  | inactive
CCCCCCCCCC(=O)OCC | 15.2 µM (active) | 
CC/C(=C(\c1ccccc1)c1ccc(OCCN(C)C)cc1)c1ccccc1 | 11.7 µM (active) and 11.2 µM (active) | 

SMILES | AC50 | outcome
C=C(C)C(N)=O |  | inactive
C=C(C)C(=O)OCCC(F)(F)C(F)(F)C(F)(F)C(F)(F)C(F)(F)C(F)(F)C(F)(F)C(F)(F)F |  | inactive
CC(=O)c1ccc(C)cc1 |  | inactive
CC(C)CCCC(C)(C)O |  | inactive
CCCCN(CCO)CCO |  | inactive
Nc1ccc(N)c([N+](=O)[O-])c1 | 13.6 µM (active) | 
CC(=O)OC(C)(C)C1CC=C(C)CC1 (stereo not given) | 31 µM (active) | 
C=CC(=O)OCC(CO)(COC(=O)C=C)COC(=O)C=C | 0.269 µM (active) | 
CC(C)(C)c1cccc(O)c1 |  | inactive
C#C[C@]1(O)CC[C@H]2[C@@H]3CCc4cc(O)ccc4[C@H]3CC[C@@]21C | 5.36 µM (active) | 
O=C(c1ccc(OCCN2CCCCC2)cc1)c1c(-c2ccc(O)cc2)sc2cc(O)ccc12 | 37.8 µM (active) | 
C=C(F)C(=O)OC(C(F)(F)F)C(F)(F)F |  | inactive
CCCCCCCCCCCCS | 20 µM (active) | 
CCCO[Si](OCCC)(OCCC)OCCC |  | inactive
O=S1(=O)CC(Cl)(Cl)C(Cl)(Cl)C1 | 0.611 µM (active) | 
CCn1cc(C(=O)O)c(=O)c2ccc(C)nc21 |  | inactive
O=C(O)C(F)(F)OC(F)(F)C(F)(F)OC(F)(F)C(F)(F)C(F)(F)C(F)(F)F |  | inactive
OCC(F)(OC(F)(F)C(F)(OC(F)(F)C(F)(F)C(F)(F)F)C(F)(F)F)C(F)(F)F (stereo not given) | 3.09 µM (active) and 3.33 µM (active) | 
CC=CC(=O)C1=C(C)C=CCC1(C)C |  | inactive
COC(=O)c1ccc(C(=O)OC)cc1 |  | inactive
